Results filed as inconclusive are left out. Where a call stands in place of a potency, no number is given. A number with no mark means an inactive call. Activity calls are given as the source filed them. Calls follow the shape of the dose curve; as a rule, active = well fitted cell-killing curve with a large enough effect in the repeat runs; inconclusive = weak or mixed curves, or effect the other way; inactive = flat fitted curve, though single readings scatter.
Potency is read from the fitted curve at half-maximal effect.

This test is described as follows: cAMP Responsive Elements (CRE) small molecule antagonists, cell-based qHTS assay: qHTS cell viability counter screen (AID 2060913). Also: nearly all actives have a fitted effect of over 40% in size. As to conditions: CRE-bla HEK293T viability, CellTiter-Glo luminescence, 5 h; series mostly up to 92.4 µM. An outline of the steps:
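Steps: cells plated and held 18 hrs at 37 C/5% CO2; compounds and NKH477 (0.25 uM final) added; 3 hrs incubation; reporter substrate read; CellTiter-Glo added to measure cytotoxicity by luminescence.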
On the technique in general: Quantitative high-throughput screening tests each substance at several concentrations.
In the case of `CC(C)=CCl`, the Potency entry is “inactive”.

Consider `CC(C)(C)NCC(O)COc1ccc(NC(=O)NC2CCCCC2)cc1` (stereo not given), for which the Potency entry is “inactive”.

`CCN(CC)CCNC(=O)c1ccc(NC(C)=O)cc1`: the Potency entry was “inactive”.

Turning to `O=C1CCC(C2CCCCC2)CC1`, the Potency entry is “inactive”.

As for `C=C(C)C(=O)OCC(CC)(COC(=O)C(=C)C)COC(=O)C(=C)C`, the Potency entry was “inactive”.

Regarding `COc1cccc2c1C(=O)c1c(O)c3c(c(O)c1C2=O)C[C@@](O)(C(=O)CO)C[C@@H]3O[C@H]1C[C@H](N)[C@H](O[C@@H]2CCCCO2)[C@H](C)O1`, the Potency result is “inactive”.

As to `O=C1c2c(O)ccc([N+](=O)[O-])c2C(=O)c2c([N+](=O)[O-])ccc(O)c21`, the Potency was 27.1 µM (active).

For `CN(CC1(C)CCCO1)S(=O)(=O)c1ccc(Cl)c(S(N)(=O)=O)c1` (stereo not given), the Potency result is “inactive”.

Consider `NC(=O)Nc1nc2ccccc2[nH]1`, for which the Potency result was “inactive”.

Consider `Nc1nnc(-c2cccc(Cl)c2Cl)c(N)n1`, for which the Potency entry is “inactive”.

In the case of `COc1ccccc1N1CCN(CCCNc2cc(=O)n(C)c(=O)n2C)CC1`, the Potency result was “inactive”.

As to `NC(=O)c1c(Cl)cccc1Cl`, the Potency entry was “inactive”.

With `C[C@@H]1NC(=O)[C@@H](N)CNC(=O)[C@H](C2CCNC(N)=N2)NC(=O)/C(=C/NC(N)=O)NC(=O)[C@H](CNC(=O)C[C@@H](N)CCCN)NC1=O` (stereo not given in full), the viability change, negative = cytotoxic was -0.0663% [at 0.349 µM].

As for `COc1ccccc1/C=C/C=O`, the Potency entry was “inactive”.

For `CC(C#N)(CCC(=O)O)N=NC(C)(C#N)CCC(=O)O` (stereo not given), the Potency result is “inactive”.

Take `C/C(=N\O)c1ccc(OCC(=O)N2CCCCC2)cc1`: the Potency entry was “inactive”.

As to `CCCCCCCC1CCCC1=O` (stereo not given), the Potency entry is “inactive”.

As for `CCCCCCC1CCCC(=O)O1` (stereo not given), the Potency entry is “inactive”.

Take `C[Si](Cl)(c1ccccc1)c1ccccc1`: the Potency entry is “inactive”.

Take `CCO[Si](CCCCl)(OCC)OCC`: the Potency result is “inactive”.

As to `C/C(=C(\CCO)SS/C(CCO)=C(\C)N(C=O)Cc1cnc(C)nc1N)N(C=O)Cc1cnc(C)nc1N`, the Potency entry is “inactive”.

With `CCN=C1C=CC(=C(c2ccc(N(CC)CC)cc2)c2ccc(N(CC)CC)cc2)c2ccccc21`, the Potency was 48.3 µM (active).

For the compound `CC(C)(O)c1ccc(CNC(=O)c2cccnc2Oc2ccc(F)cc2)cc1`, the Potency result is “inactive”.

Regarding `CN1Cc2cc(C(=O)N3CCC(C4CCNCC4)CC3)ccc2N[C@@H](CC(=O)O)C1=O`, the Potency result was “inactive”.

On to `CCCN(CCc1cccs1)[C@H]1CCc2c(O)cccc2C1`, for which the Potency entry was “inactive”.

As to `C1CCN(CN2CCCCC2)CC1`, the Potency result is “inactive”.

For `Clc1nc2ccccc2s1`, the Potency result was “inactive”.

As to `NNc1nc(-c2ccc([N+](=O)[O-])cc2)cs1`, the Potency entry was “inactive”.

As to `Cn1c(=O)c2c(ncn2CC(O)CO)n(C)c1=O` (stereo not given), the Potency entry was “inactive”.

For the compound `CCN(Cc1ccncc1)C(=O)C(CO)c1ccccc1` (stereo not given), the Potency entry was “inactive”.

In the case of `Cc1cc(O)c2c(c1)C(=O)c1cccc(O)c1C2=O`, the Potency entry is “inactive”.

Consider `CC(C)N=C(N)/N=C(\N)Nc1ccc(Cl)cc1`, for which the Potency entry was “inactive”.

Turning to `NC(=O)NC1N=C([O][Al])NC1=O` (stereo not given), the Potency entry is “inactive”.

`Cc1ccc(C)c(S(=O)(=O)O)c1`: the Potency result was “inactive”.

Regarding `CC1=C(C(=O)OC(C)C)C(c2cccc([N+](=O)[O-])c2)C(C(=O)OC2CN(C(c3ccccc3)c3ccccc3)C2)=C(N)N1` (stereo not given), the Potency entry was “inactive”.

Take `O=C(Nc1cccc([N+](=O)[O-])c1)c1cc2ccccc2cc1O`: the Potency result is “inactive”.

Take `N#Cc1ccc(C/C(=N/NC(=O)Nc2ccc(OC(F)(F)F)cc2)c2cccc(C(F)(F)F)c2)cc1`: the Potency entry was “inactive”.

For the compound `CN1CCN(c2cc3c(nn2)Oc2ccccc2N3C)CC1`, the viability change, negative = cytotoxic is 4.41% [at 18.9 µM].

Take `CC(=O)O[C@]1(C(C)=O)CC[C@H]2[C@@H]3C=C(Cl)C4=CC(=O)[C@@H]5C[C@@H]5[C@]4(C)[C@H]3CC[C@@]21C`: the Potency result is “inactive”.

On to `COc1cc(S(=O)(=O)O)c(C)cc1N=Nc1c(O)ccc2cc(S(=O)(=O)O)ccc12`, for which the Potency result was “inactive”.

Values taken from PubChem BioAssay (Tox21).
